In one assay the test system is E18 rat cortical neuron-glia co-culture. The assay can be described thus: fiber score / MBP score (myelination specific beyond OL differentiation) (ratio); higher = more myelination-specific MBP alignment. The conditions noted are these: 5 µM; treatment time: 8 days (DIV5-DIV13). The procedure, abridged: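 Library compounds were applied at 1 or 5 µM in myelination medium, DIV5 to DIV13, to primary E18 rat cortical co-cultures grown at 20,000 cells/well in 96-well plates. After 4 % paraformaldehyde fixation and MBP/Olig2/DAPI immunostaining, four 10X fields per well in duplicate wells were scored. Each value is continuous MBP fiber length per Olig2+ nucleus divided by thresholded MBP area × intensity per Olig2+ nucleus.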
`CCOC(=O)[C@H](CCc1ccccc1)N[C@H]1CCc2ccccc2N(CC(=O)O)C1=O` [Benazepril]: the “fiber score / MBP score” value worked out at 0.971.
On the same count and under the same terms, for `CNCCC=C1c2ccccc2CCc2ccccc21` [Nortriptyline] the value was 1.93; for `COc1cc(NC(C)CCCN)c2ncccc2c1` (centres undefined) [Primaquine], 0.985.
As to `OC(Cn1cncn1)(Cn1cncn1)c1ccc(F)cc1F` [Fluconazole], the “fiber score / MBP score” value stood at 0.784.
On to `CC1(C)S[C@@H]2[C@H](NC(=O)Cc3ccccc3)C(=O)N2[C@H]1C(=O)O` [Penicillin G], for which the “fiber score / MBP score” value turned out to be 1.19.

The next assay has the same test system. The assay can be described thus: myelination (MBP fiber length per Olig2+ nucleus), % of 1 µM DAPT response (DMSO = 0) (% of DAPT); higher = more myelination, active = 50 or more. The conditions noted are these: 1 µM; treatment time: 8 days (DIV5-DIV13). The method, boiled down:
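Library compounds at 1 or 5 µM in myelination medium were applied from DIV5 to DIV13 to papain-dissociated E18 rat cortical co-cultures seeded at 20,000 cells/well on poly-d-lysine/laminin 96-well plates. Fixed cells (4 % paraformaldehyde) were immunostained for MBP and Olig2 with DAPI, and four 10X fields were analysed in each duplicate well. Continuous straight MBP fiber length per Olig2+ nucleus was set to 0 for 0.1 % DMSO and to 100 for a 1 µM positive control.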
Take `CC12CC3CC(C)(C1)CC(N)(C3)C2` [Memantine]: the myelination is 12.9 (inactive).
Regarding `CNC[C@H](O)c1ccc(O)c(O)c1` [Epinephrine], the myelination was 2.28 (inactive).
Turning to `CC(C)[C@H]1CC[C@H](C(=O)N[C@H](Cc2ccccc2)C(=O)O)CC1` [Nateglinide], the myelination is -12.6 (inactive).
Consider `Cc1nnc(SCC2=C(C(=O)O)N3C(=O)[C@@H](NC(=O)Cn4cnnn4)[C@H]3SC2)s1` [Cefazolin], for which the myelination was -6.67 (inactive).
As to `CN1CCN(c2nc3cc(C(F)(F)F)ccc3n3cccc23)CC1`, the myelination is -2.34 (inactive).
Turning to `CC(COc1ccccc1Cc1ccccc1)N1CCCCC1` (centres undefined) [Benproperine], the myelination was -8.06 (inactive).
On the same count and under the same terms, the result for `Cn1ccnc1S` [Methimazole] reads -14.3 (inactive); that for `C#C[C@]1(O)CC[C@H]2[C@@H]3CCc4cc(O)ccc4[C@H]3CC[C@@]21C` [Ethinyl Estradiol], -18.3 (inactive).
Turning to `COc1cc(CNC(=O)CCCC/C=C\C(C)C)ccc1O` [Zucapsaicin], the myelination is -19.7 (inactive).
For the compound `Nc1nc2c(ncn2COCCO)c(=O)[nH]1` [Acyclovir], the myelination is -11.9 (inactive).
Consider `CO[C@H]1/C=C/O[C@@]2(C)Oc3c(C)c(O)c4c(O)c(c(/C=N/N5CCN(C6CCCC6)CC5)c(O)c4c3C2=O)NC(=O)/C(C)=C\C=C\[C@H](C)[C@H](O)[C@@H](C)[C@@H](O)[C@@H](C)[C@H](OC(C)=O)[C@@H]1C` [Rifapentine], for which the myelination is 2.99 (inactive).
On the same count and under the same terms, the result for `Cc1cccc(C)c1OCC(C)N` (centres undefined) [Mexiletine] reads 8.19 (inactive); that for `CNCC[C@H](Oc1cccc2ccccc12)c1cccs1` [Duloxetine], -25.8 (inactive).
On to `C[C@@H](O)[C@H]1C(=O)N2C(C(=O)O)=C(S[C@@H]3CN[C@H](C(=O)N(C)C)C3)[C@H](C)[C@H]12` [Meropenem], for which the myelination was 2.11 (inactive).
Take `CC1(C)S[C@@H]2[C@H](/N=C/N3CCCCCC3)C(=O)N2[C@H]1C(=O)O` [Amdinocillin]: the myelination was -21.5 (inactive).
In the case of `COc1ccc(Cl)cc1C(=O)NCCc1ccc(S(=O)(=O)NC(=O)NC2CCCCC2)cc1` [Glyburide], the myelination is 1.49 (inactive).
For the compound `COC(=O)[C@H](c1ccccc1Cl)N1CCc2sccc2C1` [Clopidogrel], the myelination is -6.76 (inactive).
Turning to `CC(=O)N1CCN(c2ccc(OCC3COC(Cn4ccnc4)(c4ccc(Cl)cc4Cl)O3)cc2)CC1` (centres undefined) [Ketoconazole], the myelination is -0.358 (inactive).
Consider `CCOc1cc(N)c(Cl)cc1C(=O)NCC1CN(Cc2ccc(F)cc2)CCO1` (centres undefined) [Mosapride], for which the myelination was -41.5 (inactive).
The same measure, in the same setting: the result for `CC[C@H]1OC(=O)[C@H](C)[C@@H](O[C@H]2C[C@@](C)(OC)[C@@H](O)[C@H](C)O2)[C@H](C)[C@@H](O[C@@H]2O[C@H](C)C[C@H](N(C)C)[C@H]2O)[C@](C)(O)C[C@@H](C)CN(C)[C@H](C)[C@@H](O)[C@]1(C)O` [Azithromycin] reads -7.57 (inactive); that for `C[C@@H]1O[C@@H](OC[C@H]2O[C@@H](Oc3c(-c4ccc(O)c(O)c4)oc4cc(O)cc(O)c4c3=O)[C@H](O)[C@@H](O)[C@@H]2O)[C@H](O)[C@H](O)[C@H]1O` [Rutin], -12 (inactive); that for `CN(C)CCCC1(c2ccc(F)cc2)OCc2cc(C#N)ccc21` (centres undefined) [Citalopram], -18.2 (inactive).
On the same count and under the same terms, for `C#C[C@]1(O)CC[C@H]2[C@@H]3CCC4=Cc5oncc5C[C@]4(C)[C@H]3CC[C@@]21C` [Danazol] the value was -20.4 (inactive).
Consider `Cc1cc(NS(=O)(=O)c2ccc(N)cc2)no1` [Sulfamethoxazole], for which the myelination was -3.29 (inactive).
In the case of `c1ccc2c(CC3=NCCN3)cccc2c1` [Naphazoline], the myelination was 13.7 (inactive).
In the case of `CCOC(=O)[C@H](CCc1ccccc1)N[C@@H](C)C(=O)N1CCC[C@H]1C(=O)O` [Enalapril], the myelination is -22.3 (inactive).
Consider `N[C@@H](C(=O)N[C@@H]1C(=O)N2C(C(=O)O)=C(CSc3c[nH]nn3)CS[C@H]12)c1ccc(O)cc1` [Cefatrizine], for which the myelination is -4.14 (inactive).
On to `CN1CC(=O)N2[C@H](c3ccc4c(c3)OCO4)c3[nH]c4ccccc4c3C[C@@H]2C1=O` [Tadalafil], for which the myelination was -45.7 (inactive).
Take `Nc1nc2c(ncn2COC(CO)CO)c(=O)[nH]1` [Ganciclovir]: the myelination was -5.82 (inactive).
On to `OC(c1cc(C(F)(F)F)nc2c(C(F)(F)F)cccc12)C1CCCCN1` (centres undefined) [Mefloquine], for which the myelination is -11.1 (inactive).
As to `C[C@H](CCC(=O)O)[C@H]1CC[C@H]2[C@@H]3C(=O)C[C@@H]4CC(=O)CC[C@]4(C)[C@H]3CC(=O)[C@]12C` [Dehydrocholic Acid], the myelination is -18.3 (inactive).
As to `O=C1NC(=O)C(c2ccccc2)(c2ccccc2)N1` [Phenytoin], the myelination is -17.5 (inactive).
With `COc1cc2nc(N3CCN(C(=O)C4CCCO4)CC3)nc(N)c2cc1OC` (centres undefined) [Terazosin], the myelination is 11.7 (inactive).
Consider `CN(C)CCCN1c2ccccc2Sc2ccc(Cl)cc21` [Chlorpromazine], for which the myelination is 8.68 (inactive).
Same read-out and setting: the result for `CCOC(=O)[C@H](CCc1ccccc1)N[C@H]1CCc2ccccc2N(CC(=O)O)C1=O` [Benazepril] reads -15.3 (inactive).
Same read-out and setting: for `CNCCC=C1c2ccccc2CCc2ccccc21` [Nortriptyline] the value was -1.74 (inactive); for `COc1cc(NC(C)CCCN)c2ncccc2c1` (centres undefined) [Primaquine], -0.112 (inactive); for `OC(Cn1cncn1)(Cn1cncn1)c1ccc(F)cc1F` [Fluconazole], 5.01 (inactive).
For `CC1(C)S[C@@H]2[C@H](NC(=O)Cc3ccccc3)C(=O)N2[C@H]1C(=O)O` [Penicillin G], the myelination is 12.3 (inactive).

These data come from the supplement of paper PMC4840960.
